Source: PubChem (several laboratories)
In the library only some 1.6% were active in any assay of this set; here they are far more common.
RAD54 branch: blocks human RAD54 Holliday junction branch migration; FAM/BHQ fluorescence; inhibition, % at 10.4 µM; 0.14% of 360,000 active; Q92698;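 active means mean normalized replicate activity at least 40 and at least half of replicates scoring 40 or more; inconclusive means only one of the two criteria met; inactive means mean below 40 and under half of replicates reaching 40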;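 further: inhibitors cause a drop in the FAM fluorescence signal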
ABCB6 inh 2: blocks the human ABCB6 transporter; 0.19% of 360,000 active; K562-ABCB6 porphyrin accumulation, flow cytometry, 1 h; stronger effect = lower value; fluorescence ratio to DMSO, % at 10 µM;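 active means fluorescence ratio to DMSO below 75%, the collection mean minus 3 SD; inconclusive means too few cells collected in the well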;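 further: signal is porphyrin accumulated inside mitochondria; lower ratio means ABCB6 inhibition with less porphyrin fluorescence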
Target sequence (Q9NP58 whole entry, looked up): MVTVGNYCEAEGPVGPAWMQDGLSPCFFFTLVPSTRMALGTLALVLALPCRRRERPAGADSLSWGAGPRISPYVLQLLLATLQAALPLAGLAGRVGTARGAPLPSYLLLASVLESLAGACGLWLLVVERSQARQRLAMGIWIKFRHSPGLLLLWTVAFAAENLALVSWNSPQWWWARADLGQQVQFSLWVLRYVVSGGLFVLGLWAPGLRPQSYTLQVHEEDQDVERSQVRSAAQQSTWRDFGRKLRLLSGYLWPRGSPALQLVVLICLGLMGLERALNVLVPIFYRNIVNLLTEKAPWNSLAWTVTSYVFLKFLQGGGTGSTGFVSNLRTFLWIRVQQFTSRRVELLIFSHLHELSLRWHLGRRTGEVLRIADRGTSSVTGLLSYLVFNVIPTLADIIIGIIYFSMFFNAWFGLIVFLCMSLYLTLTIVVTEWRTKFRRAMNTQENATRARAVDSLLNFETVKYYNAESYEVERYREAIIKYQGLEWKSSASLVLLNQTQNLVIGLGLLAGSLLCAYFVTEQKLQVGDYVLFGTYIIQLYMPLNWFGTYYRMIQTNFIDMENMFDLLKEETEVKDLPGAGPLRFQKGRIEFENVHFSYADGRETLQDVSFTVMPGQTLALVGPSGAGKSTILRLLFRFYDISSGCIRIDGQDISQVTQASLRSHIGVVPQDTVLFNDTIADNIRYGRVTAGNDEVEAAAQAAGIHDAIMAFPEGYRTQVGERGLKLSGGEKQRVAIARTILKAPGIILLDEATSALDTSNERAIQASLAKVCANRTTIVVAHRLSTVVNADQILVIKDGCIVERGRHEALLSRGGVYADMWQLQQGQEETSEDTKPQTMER
Myeloid diff MLP: promotes myeloid progenitor differentiation; 1% of 360,000 active; AID 624256; calls only at 10 µM; ER-HoxA9 myeloid progenitors, lysozyme-GFP differentiation, flow cytometry;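 active means normalized GFP-positive differentiation at or above the plate's own cutoff, the solvent-only control mean plus 3 SD; inconclusive means no clear call, values can overlap the other calls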;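 further: cells exposed to compound for four days before flow analysis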
Vif imaging: blocks HIV Vif function | HEK293T cells, Vif self-association by quenched fluorescence, imaging, 24 h | inhibition, % at 7.49 µM | 0.35% of 340,000 active; in the data active means inhibition above about 50%, passing the limit was not always enough; inconclusive means no clear call, values can overlap the other calls; inactive means below about 31%
Glyco luc inh: N-linked glycosylation inhibition. D54 ERlucT glycosylation luciferase reporter, 24 h; percent of 100 nM tunicamycin response. reporter increase, % at 12.5 µM. 0.23% of 360,000 active. AID 588692;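 active means mean luciferase reporter signal, scaled so untreated is 0 and the glycosylation-blocking control 100, at or above a set limit in every replicate; inconclusive means mean reaches the limit but not every replicate does; inactive means mean below the limit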;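 further: luciferase carries N-glycosylation sites so blocking glycosylation raises the light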
ABCB6 inh CP1: inhibitors of human ABC transporter ABCB6; shares compounds with ABCB6 inh 2; AID 602430; ratio response (% of DMSO), % at 10 µM; K562-ABCB6 porphyrin accumulation, flow cytometry, 1 h; stronger effect = lower value; 700 tested, under 10 active;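 active means repeat-averaged ratio response below 75% of DMSO, the collection mean minus 3 SD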;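 further: median porphyrin fluorescence at 575 nm with 488 nm excitation from mitochondria; lower ratio means less porphyrin signal so ABCB6 inhibition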
Each line names hits and unclear results; the compound was inactive in the other large screens (follow-up assays come after a bar, where shown).

CCCN1C(=O)C(O)(c2c(C)[nH]c3ccccc23)c2ccccc21 (stereo unspecified)	none
COc1cc(NC(=O)c2sc3ncn(CC(=O)N4CCCCC4C)c(=O)c3c2C)cc(OC)c1OC (stereo unspecified)	none (no result: Vif imaging) | ABCB6 inh CP1 inactive
O=C(Nc1ccccc1F)N1C[C@@H]2[C@H](c3ccccc31)[C@@H](CO)N2C(=O)c1ccccc1F	none (no result: ABCB6 inh 2, Myeloid diff MLP, Vif imaging, Glyco luc inh)
Cc1nnc(N2CCC(C(=O)N3CCCCC3)CC2)c2nn(-c3ccc(Cl)cc3)c(C)c12	Myeloid diff MLP inconclusive
COc1cc2c3nnc(-c4ccc(F)cc4)c-3cn(Cc3ccccc3F)c2cc1OC	Myeloid diff MLP active (no result: RAD54 branch)
O=C(C[C@@H]1C[C@@H]2c3cc(NC(=O)Nc4ccc(C(F)(F)F)cc4)ccc3O[C@@H]2[C@H](CO)O1)NCCc1ccccc1	none (no result: ABCB6 inh 2, Myeloid diff MLP, Vif imaging, Glyco luc inh)
CC(C)CN(C(=O)CCC(=O)OCC(=O)N(C)c1ccccc1)c1c(N)n(CC(C)C)c(=O)[nH]c1=O	none | ABCB6 inh CP1 inactive
COc1ccc(OC)c(NC(=O)C2CC(=O)N(CCc3ccc(F)cc3)C2)c1 (stereo unspecified)	ABCB6 inh 2 48 | ABCB6 inh CP1 inactive
CC(=O)Nc1ccc(-c2ccnc3c2CC(C)(C(=O)Nc2cccc(Oc4ccccc4)c2)O3)cc1 (stereo unspecified)	none | ABCB6 inh CP1 inactive
CCOC(=O)/C(=C/C=C1\Sc2cc(OCC)c(OCC)cc2N1CC)C(C)=O	Myeloid diff MLP active (no result: RAD54 branch)
COc1ccc(NC(=O)c2cccc(S(=O)(=O)N3CCCCC3)c2)c(OC)c1	ABCB6 inh 2 13 | ABCB6 inh CP1 inactive
CN1C(=O)c2cc(NC(=O)c3ccc(F)c(F)c3)ccc2OC[C@@H]2O[C@H](CC(=O)O)CC[C@@H]21	none (no result: ABCB6 inh 2, Myeloid diff MLP, Vif imaging, Glyco luc inh)
O=C(O)C1CCN(S(=O)(=O)c2ccc(Cl)s2)CC1	none | ABCB6 inh CP1 inactive
CCCCn1cnc2c(cnn2-c2ccc(Cl)cc2)c1=O	ABCB6 inh 2 62 (no result: Myeloid diff MLP) | ABCB6 inh CP1 inactive
Clc1ccc2oc(-c3ccccc3)cc(=NCCCN3CCOCC3)c2c1	none (no result: RAD54 branch)
Cc1c(/C=N\NC(=O)c2cccc(F)c2)cnn1C	none
CCN(CC)c1ccc(/C=C2/SC(=O)N(C(C)C)C2=O)o1	Myeloid diff MLP active (no result: RAD54 branch)
COCC(=O)Nc1ccc2c(c1)C(=O)N(C)C[C@@H](OC)[C@@H](C)CN(Cc1ccccc1OC)[C@H](C)CO2	none (no result: ABCB6 inh 2, Myeloid diff MLP, Vif imaging, Glyco luc inh)
COc1cc2c(C(=O)N(C)c3ccc(F)cc3)cn(C)c(=O)c2cc1OC	ABCB6 inh 2 14 | ABCB6 inh CP1 inactive
COc1ccc(NC(=O)C2(C)Cc3c(-c4ccc(C(N)=O)cc4)ccnc3O2)cn1 (stereo unspecified)	none | ABCB6 inh CP1 inactive
COc1ccc(C(=O)NC(=C(Cl)Cl)S(=O)(=O)c2ccc(C)cc2)cc1	Glyco luc inh 27
COc1ccc(NC(=O)C2CCCN2S(=O)(=O)c2ccc(C)cc2)cc1 (stereo unspecified)	ABCB6 inh 2 45 | ABCB6 inh CP1 inactive
CCCCN(C(=O)CCC(=O)OCC(=O)NCc1ccccc1)c1c(N)n(CCC)c(=O)[nH]c1=O	none | ABCB6 inh CP1 inactive
Cc1ccc(S(=O)(=O)CCC#N)cc1	ABCB6 inh 2 19 | ABCB6 inh CP1 inactive
Clc1cc(Sc2ccc(Br)cc2)nnc1-c1ccccc1	ABCB6 inh 2 74 | ABCB6 inh CP1 inactive
COc1ccc(NC(=O)[C@@H]2CCCN2S(=O)(=O)c2ccc(Cl)cc2)cc1	none
C[C@@H]1CN([C@@H](C)CO)C(=O)c2cccc(NC(=O)Nc3ccc4c(c3)OCO4)c2O[C@@H]1CN(C)C	none (no result: ABCB6 inh 2, Myeloid diff MLP, Vif imaging, Glyco luc inh)
CCOc1ccccc1N(C)C(=O)c1sc2ncn(CC(=O)N3CCCCC3C)c(=O)c2c1C (stereo unspecified)	none | ABCB6 inh CP1 inactive
C[C@H]1CCCCO[C@H](CN(C)C(=O)Nc2ccc(C(F)(F)F)cc2)[C@@H](C)CN([C@@H](C)CO)C(=O)c2cc(NC(=O)Nc3ccc4c(c3)OCO4)ccc2O1	none (no result: ABCB6 inh 2, Myeloid diff MLP, Vif imaging, Glyco luc inh)
Cc1cc(C)cc(NC(=O)c2cc3c(=O)n4ccccc4nc3s2)c1	none | ABCB6 inh CP1 inactive
COc1ccc2ccccc2c1-c1c(OC)ccc2ccccc12	none (no result: ABCB6 inh 2, Myeloid diff MLP, Vif imaging, Glyco luc inh)
CC(CNC(=O)c1ccc(C#N)cc1)NC(=O)c1ccc(C#N)cc1 (stereo unspecified)	ABCB6 inh 2 73 | ABCB6 inh CP1 inactive
CC(Oc1ccccc1)C(=O)NNC(=O)c1ccccn1 (stereo unspecified)	none
CC(C)c1ccccc1NC(=O)COC(=O)Cc1c[nH]c2ccccc12	none
COc1ccccc1CNC(=O)COC(=O)COc1ccccc1F	ABCB6 inh 2 74 | ABCB6 inh CP1 inactive
CN(C)c1ccc(-c2ccnc3c2CC(C)(C(=O)Nc2ccc(F)c(Cl)c2)O3)cc1 (stereo unspecified)	none (no result: Vif imaging) | ABCB6 inh CP1 inactive
Cc1ccccc1NC(=S)NC1CCCC1	Vif imaging 59
C[C@@H](NC(=O)C[C@H]1CC[C@@H]2[C@H](COC[C@H](O)CN2Cc2cc(F)ccc2F)O1)c1ccccc1	none (no result: ABCB6 inh 2, Myeloid diff MLP, Vif imaging, Glyco luc inh)
Cc1noc(C)c1S(=O)(=O)N(C)C[C@H]1Oc2ccc(NS(=O)(=O)c3ccccc3)cc2CC(=O)N([C@H](C)CO)C[C@H]1C	none (no result: ABCB6 inh 2, Myeloid diff MLP, Vif imaging, Glyco luc inh)
CCOC(=O)N1CCC(N2Cc3cccc(C(=O)NCc4ccccn4)c3C2=O)CC1	ABCB6 inh 2 73 | ABCB6 inh CP1 inactive
CCN(CC)CCNC(=O)C12CC3CC(C)(CC(C)(C3)C1)C2	Vif imaging 68.4
Cc1ccc2[nH]c(=O)c(CN(Cc3cccs3)Cc3nnnn3Cc3ccccc3)cc2c1	ABCB6 inh 2 40 | ABCB6 inh CP1 inactive
CN(Cc1cc2ccccc2[nH]c1=O)S(=O)(=O)c1ccccc1	none
Cc1cc(-c2ccccc2)nc2cc(C(N)=O)nn12	ABCB6 inh 2 6.0
CCN(CC)CCNc1nc2c(c(=O)n(C)c(=O)n2C)n1C/C=C(/C)Cl	ABCB6 inh 2 73 | ABCB6 inh CP1 inactive
COc1ccccc1NC(=O)N[C@@H]1CC[C@H](CC(=O)N[C@@H](C)c2ccccc2)O[C@@H]1CO	none (no result: ABCB6 inh 2, Myeloid diff MLP, Vif imaging, Glyco luc inh)
CCOC(=O)C1CCN(S(=O)(=O)c2ccc(OCC(=O)OC)cc2)CC1	none | ABCB6 inh CP1 inactive
CCCCCN(C(=O)CCC(=O)OC(C)C(=O)c1ccc(CC)cc1)c1c(N)n(CCCC)c(=O)[nH]c1=O (stereo unspecified)	none | ABCB6 inh CP1 inactive
O=C(C[C@@H]1CC[C@@H]2[C@H](COC[C@H](O)CN2S(=O)(=O)c2cccc(Cl)c2)O1)NC1Cc2ccccc2C1	none (no result: ABCB6 inh 2, Myeloid diff MLP, Vif imaging, Glyco luc inh)
COC(=O)[C@H]1[C@H](CO)[C@H]2Cn3c(ccc(C4=CCCC4)c3=O)[C@H]2N1CC1CCOCC1	none (no result: ABCB6 inh 2, Myeloid diff MLP, Vif imaging, Glyco luc inh)
O=C(NCc1n[nH]c(=S)n1-c1cccc(Cl)c1)c1ccc(S(=O)(=O)N2CCCC2)cc1	ABCB6 inh 2 33 | ABCB6 inh CP1 inactive
CSc1ccccc1NC(=O)c1cc2c(=O)n3ccccc3nc2s1	none | ABCB6 inh CP1 inactive
CCOc1ccc(C(=O)N[C@H](C(=O)Nc2ccc(OC)c(S(=O)(=O)N3CCOCC3)c2)C(C)C)cc1	ABCB6 inh 2 73 (no result: RAD54 branch) | ABCB6 inh CP1 inactive
Cc1noc(C)c1NC(=O)Nc1ccc2c(c1)C(=O)N([C@@H](C)CO)C[C@@H](C)[C@@H](CN(C)C(=O)Nc1ccc3c(c1)OCO3)OCCCC[C@@H](C)O2	none (no result: ABCB6 inh 2, Myeloid diff MLP, Vif imaging, Glyco luc inh)
